Screens as filed in PubChem.
PME-1 primary: blocks human protein phosphatase methylesterase 1; Q9Y570; recombinant PME-1, FP-Rh probe fluorescence polarization; inhibition, % at 5.9 µM; 0.53% of 320,000 active; AID 2130;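 active = inhibition above the campaign mean of all compounds plus 3 SD, cut at about 26% in these data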;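 also: competitive labeling of PME-1 active site by serine hydrolase directed probe; 0% = PME-1 with DMSO and 100% = wells lacking PME-1 enzyme; inhibitors block probe labeling so polarization falls and inhibition rises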
LYPLA1 counter: blocks human lysophospholipase 1, a PME1 counter-screen. inhibition, % at 5.9 µM. 0.16% of 320,000 active. recombinant LYPLA1, FP-Rh probe fluorescence polarization;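 active = inhibition above the mean of all tested compounds plus 3 SD, set per campaign, cut at about 14% in these data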;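 also: inhibitors block serine hydrolase probe labeling of LYPLA1 so polarization falls; 0% = enzyme with DMSO and 100% = wells lacking LYPLA1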
GSTO1 inh: GSTO1 inhibition, counter-screen for RBBP9 inhibitors | recombinant GSTO1, activity-based probe fluorescence polarization | AID 1974 | inhibition, % at 5.96 µM | 1.1% of 300,000 active | P78417;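 active = inhibition above the campaign mean inhibition plus 3 SD, cut at about 35% in these data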;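 also: 0% = GSTO1-1 with DMSO and 100% = wells lacking GSTO1-1 enzyme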
Target sequence (P78417 whole entry, looked up): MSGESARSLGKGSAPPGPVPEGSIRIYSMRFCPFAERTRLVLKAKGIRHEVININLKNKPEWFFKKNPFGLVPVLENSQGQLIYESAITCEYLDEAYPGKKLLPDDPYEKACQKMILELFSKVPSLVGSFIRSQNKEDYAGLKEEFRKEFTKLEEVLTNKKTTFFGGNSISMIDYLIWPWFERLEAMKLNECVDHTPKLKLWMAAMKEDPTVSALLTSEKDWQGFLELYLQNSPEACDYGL
PAD4 inh: PAD4 (human) enzyme inhibition | recombinant PAD4, RCA probe fluorescence polarization | inhibition, % at 6.36 µM | 0.41% of 330,000 active | AID 485272;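 active = percent inhibition above a cutoff equal to the mean of all tested compounds plus 3 SD, cut at about 15% in these data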;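 also: 0% = PAD4 with RCA probe and DMSO and 100% = probe without PAD4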
LYPLA2 inh: LYPLA2 (human) inhibition in PME1 counter-screen. inhibition, % at 5.9 µM. AID 2177. recombinant LYPLA2, FP-Rh probe fluorescence polarization. 0.38% of 320,000 active;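 active = inhibition above the screen-wide mean plus 3 SD, limit set per campaign, cut at about 26% in these data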;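 also: 0% = LYPLA2 with DMSO and 100% = wells lacking LYPLA2 enzyme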
Target sequence (O95372 whole entry, looked up): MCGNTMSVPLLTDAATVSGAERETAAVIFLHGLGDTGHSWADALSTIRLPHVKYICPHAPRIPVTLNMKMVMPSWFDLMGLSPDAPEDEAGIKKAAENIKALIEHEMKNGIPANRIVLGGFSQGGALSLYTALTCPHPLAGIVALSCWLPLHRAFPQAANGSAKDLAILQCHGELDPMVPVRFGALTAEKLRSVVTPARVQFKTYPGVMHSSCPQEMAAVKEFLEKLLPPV
Fam108B counter: counter-screen for RBBP9 inhibitors: inhibitors of mouse Fam108B; 0.33% of 300,000 active; inhibition, % at 9.51 µM; recombinant Fam108B, FP-Rh probe fluorescence polarization;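 active = inhibition above the screen mean inhibition plus 3 SD, computed separately per campaign, cut at about 18% in these data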;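 also: inhibitors lower polarization as less probe binds the enzyme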
Fam108b confirm: confirmation of mouse Fam108b serine hydrolase inhibitors. shares compounds with Fam108B counter. recombinant Fam108b, FP-Rh probe fluorescence polarization. inhibition, % at 9.51 µM. 44% of 930 active. AID 1978;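 active = inhibition above a limit from the primary screen, the mean over all compounds plus 3 SD, cut at about 19% in these data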;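 also: 0% = median of active Fam108b wells and 100% = catalytically dead S170A mutant; inhibitors free the probe so polarization falls as inhibition rises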
Fam108b ABPP HTS: inhibits mouse Fam108b in gel-based ABPP; AID 588649; shares compounds with Fam108B counter; inhibition, % at 20 µM; 44% of 260 active; recombinant Fam108b, fluorophosphonate probe; in the data active = inhibition above about 40%
* hit, by the source's call; . = no result shown. Rows were chosen to be rich in hits. Some 1.8% of all compounds tested hit in one or more screens of this group.

SMILES | PME-1 primary | LYPLA1 counter | GSTO1 inh | PAD4 inh | LYPLA2 inh | Fam108B counter | Fam108b confirm | others
CCC(C)c1ccc(NC(=O)NCCN2CCCCC2)cc1 (configuration not stated) | -4 | -3 | -1 | -2 | -6 | -5 | .
COc1ccc(Cc2nc3ccc(C(=O)N(C)CCn4ccnc4)cc3o2)cc1OC | -2 | -1 | 6 | 2 | 4 | 0 | .
COc1cc(/C=C2/C(=O)NN(c3cccc(C)c3)C2=O)cc([N+](=O)[O-])c1O | 6 | 4 | 8 | -1 | 4 | 83* | 6
COc1ccc(C(=O)/C=C/Nc2ccc(S(=O)(=O)Nc3cccc(C(C)=O)c3)cc2)cc1 | 43* | -19 | -5 | -6 | 9 | 34* | 20*
O=[N+]([O-])c1ccc(NN=Cc2ccccc2O)cc1 | . | . | . | . | . | . | . | Fam108b ABPP HTS=90*
COc1ccc(OC)c(/C=N/NC(=O)c2cc3c(OC)c(OC)ccc3[nH]2)c1 | 31* | -5 | 0 | -3 | -6 | 19* | 17
CCOc1ccc(C2C3=C(CCCC3=O)Nc3ccc4ncccc4c32)cc1 (configuration not stated) | 11 | -2 | 7 | 1 | -2 | 2 | .
COc1ccc(/C=N\NC(=O)c2cc(O)c(O)c(O)c2)cc1COc1ccc(C(=O)OCC(C)C)cc1 | 42* | -28 | 26 | -12 | -18 | 28* | 31*
O=C(c1ccc(S(=O)(=O)N2CCOCC2)cc1)N1CCN(c2cccc(Cl)c2)CC1 | 6 | -7 | 7 | 3 | 4 | 0 | .
Cc1c(O)ccc(C=NNc2nc(-c3cccnc3)nc3ccccc23)c1O | . | . | . | . | . | . | . | Fam108b ABPP HTS=60*
CN(C)S(=O)(=O)c1ccc(-c2csc(N/N=C/c3ccc(O)cc3)n2)cc1 | 35* | -9 | -17 | -7 | 12 | 29* | 9
O=[N+]([O-])c1cc(/C=N/O)ccc1Oc1cccc(Cl)c1 | 14 | -5 | 2 | -3 | 8 | -2 | .
COc1cc(/C=C2/C(=O)N(c3ccc(C)c(C)c3)N=C2C)cc([N+](=O)[O-])c1O | 5 | 4 | 7 | -6 | 10 | 16 | .
Cn1c(=O)oc2cc(S(=O)(=O)NC3CCCCC3)ccc21 | -1 | 1 | 13 | 7 | 3 | 6 | .
CCOc1ccccc1N1CCN(C(=O)CCCN2C(=O)c3cccc4cccc(c34)C2=O)CC1 | 4 | -1 | 2 | -2 | 7 | -2 | .
CN(C)C(CNC(=O)CNC(=O)Cc1cccc2ccccc12)c1ccccc1 (configuration not stated) | 2 | 4 | 4 | 0 | 8 | 2 | .
Cc1cc(C(=O)N/N=C/c2ccc(-c3cccc(Cl)c3Cl)o2)n[nH]1 | -12 | -7 | -8 | 1 | -12 | -10 | .
Cc1ccc(-c2noc(C3CCCN(S(=O)(=O)c4ccc5ccccc5c4)C3)n2)o1 (configuration not stated) | -6 | -5 | 2 | -2 | -8 | -4 | .
O=[N+]([O-])c1cc(Br)c(O)c(/C=N/Nc2nnnn2-c2cccc3ccccc23)c1 | 49* | 5 | -35 | -7 | 16 | 40* | 54*
CCNCc1ccc(OCc2ccccc2F)c(OC)c1 | -6 | 1 | 0 | -2 | 3 | 1 | .
Fc1cccc(Cl)c1C1Nc2cccc3cccc(c23)N1 | 11 | 3 | 32 | -2 | 6 | 9 | .
COc1cc(OC)c2cc(C(=O)N/N=C/c3ccccc3O)[nH]c2c1 | 32* | -7 | -28 | -2 | -1 | 29* | 13
O=C(O)c1ccccc1Nc1ccc([N+](=O)[O-])cc1C(=O)O | 0 | -3 | 4 | 11 | -7 | 3 | .
O=C(Nc1cc(Sc2ccccn2)cc([N+](=O)[O-])c1)c1cccc(F)c1 | 4 | -8 | -10 | -3 | -9 | 21* | -5
CN1CCN(C(=O)N2CCNC2=O)CC1 | -5 | 0 | 2 | -6 | 0 | 2 | .
SMILES | PME-1 primary | LYPLA1 counter | GSTO1 inh | PAD4 inh | LYPLA2 inh | Fam108B counter | Fam108b confirm | others
CC1=NN(C(N)=S)C(=O)C1N=Nc1c(Br)cc(Br)cc1Br (configuration not stated) | 9 | -1 | -14 | 2 | 5 | 29* | 33* | Fam108b ABPP HTS=35
Cc1[nH]n(C(N)=S)c(=O)c1N=Nc1ccccc1C(F)(F)F | 2 | -1 | -20 | -2 | -1 | 24* | 27*
O=C(N/N=C\c1c(O)ccc2ccccc12)c1ccc(O)cc1 | 19 | -15 | -3 | 2 | -26 | 23* | -1
Cc1[nH]c2ccccc2c1C=NNC(=O)c1cccc(S(=O)(=O)Nc2cccc(C(F)(F)F)c2)c1 | . | . | . | . | . | . | . | Fam108b ABPP HTS=95*
O=c1c(=Cc2cc([N+](=O)[O-])cc([N+](=O)[O-])c2O)sc2nc3ccccc3n12 | . | . | . | . | . | . | . | Fam108b ABPP HTS=20
COc1ccc(N/C=C2/CCCCC2=O)cc1 | 1 | -1 | 5 | -6 | 3 | 4 | .
Cc1cc(NN=Cc2c(O)ccc3ccccc23)nc(-c2ccccc2O)n1 | . | . | . | . | . | . | . | Fam108b ABPP HTS=95*
O=C(COC(=O)c1ccc([N+](=O)[O-])s1)Nc1ccc(F)cc1 | 8 | 2 | . | -1 | 5 | . | .
CC(OC(=O)c1ccc(Br)o1)C(=O)NCC1CCCCC1 (configuration not stated) | . | . | . | 0 | . | . | .
COCCn1cnc2c1c(=O)n(CC(=O)OCC#N)c(=O)n2Cc1ccccc1 | -1 | -2 | -1 | -6 | 2 | 0 | .
O=[N+]([O-])c1cccc(-c2nc(-c3cccs3)c(-c3cccs3)[nH]2)c1 | 32* | -4 | -3 | -1 | 8 | 26* | 7
CN(C(=O)CC(=O)Nc1ccc(Cl)c(Cl)c1)c1ccccc1 | -1 | -1 | -4 | -3 | 5 | 0 | .
COc1ccc(Nc2nc3ccccc3nc2NS(=O)(=O)c2cccs2)c(OC)c1 | 0 | 0 | 5 | -3 | -9 | 23* | 13
CC(C)CN(Cc1cc(=O)oc2cc(-c3ccccc3)c(O)cc12)CC(C)C | -2 | -25 | -32 | 2 | -33 | 42* | 19*
COc1cc(/C=N/Nc2nc3ccccc3[nH]2)cc(OC)c1O | -34 | 7 | 73* | -11 | 4 | 3 | .
Cc1cnc(C(=O)OCC(=O)N2CCC(C)CC2)cn1 | . | . | . | 0 | . | . | .
COc1cc(OC)cc(C(=O)NNC(=O)CCc2ccccc2)c1 | 2 | 4 | 5 | 0 | 7 | -2 | .
O=C(NC1CCCCC1)C1CCCN(S(=O)(=O)c2ccc(F)cc2)C1 (configuration not stated) | 2 | 0 | 9 | 3 | 7 | -1 | .
